This note sets out measurements from PubChem BioAssay (NCI).

Molecules are shown by their SMILES. Compounds without any hit were thinned out: in the full panel of roughly 83,000, 20% have a hit.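 96-well plates, one dose, 48 hours. Percent growth reported; active if below 10.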 Values without a mark were called inactive. Activity calls are given as the source filed them.

Among the test systems are T-47D breast; MDA-MB-435 melanoma; SW-620 colon; MCF7 breast; HCT-116 colon; KM12 colon; HCC-2998 colon; BT-549 breast.
Assay in all cases: NCI-60 one-dose screen, 48 h (100 = growth as untreated, 0 = no growth, -100 = all killed)
Common to all, as to details: 10 µM unless noted

As for `Fc1ccc(-c2nn3c(-c4cc(C(F)(F)F)cc(C(F)(F)F)c4)nnc3s2)cc1`, the growth in the assay with T-47D breast is 51.8%; in the assay with MDA-MB-435 melanoma it was 76.3%; in the assay on SW-620 colon, 65.8%; with MCF7 breast it was 68.7%; in the assay with HCT-116 colon it was -17.3% (active); with KM12 colon, 77.5%.

Take `NC(=O)c1cc(Cl)ccc1NC(=O)c1ccccc1-c1ccccc1`: the growth in the assay on T-47D breast is 26.9%; in the assay on MDA-MB-435 melanoma, -63.7% (active); in the assay with MCF7 breast, 25.4%; with HCT-116 colon it was 23.2%; in the assay with HCC-2998 colon, 49.3%; in the assay on KM12 colon, 16.9%.

For `O=C(c1ccc(Cl)cc1)c1ccc(Cl)cc1`, the growth is 101% with T-47D breast; 107% in the assay with MDA-MB-435 melanoma; 103% in the assay on SW-620 colon; 104% in the assay with MCF7 breast; 110% in the assay on HCT-116 colon; 96.7% in the assay with HCC-2998 colon. The growth in the assay with KM12 colon was 110%.

As to `NS(=O)(=O)c1ccc(N2CC(c3nc4ccccc4[nH]3)CC2=O)cc1` (configuration not stated), the growth with T-47D breast was 88.8%; with MDA-MB-435 melanoma, 104%; in the assay with SW-620 colon, 104%; in the assay with MCF7 breast it was 94.9%; in the assay on HCT-116 colon, 104%; in the assay with HCC-2998 colon, 99.1%. Also, in the assay with KM12 colon, the growth is 97.6%.

As to `COc1ccc(NC(=O)c2ccccc2-c2ccccc2)c(C(N)=O)c1`, the growth in the assay on T-47D breast is 34%; in the assay with SW-620 colon, 24.7%; with MCF7 breast, 25.5%; in the assay on HCT-116 colon, 27%; in the assay with HCC-2998 colon, 76.7%; in the assay with KM12 colon it was 19.2%.

As to `COC(=O)[C@H](Cc1cn(C)cn1)NC(=O)[C@H](Cc1ccccc1)NC(=O)Nc1cc(C(F)(F)F)cc(C(F)(F)F)c1`, the growth in the assay on T-47D breast is -55.3% [100 µM] (active); in the assay on BT-549 breast it was -95.5% [100 µM] (active); with SW-620 colon, -46.2% [100 µM] (active); in the assay on MCF7 breast, -60.8% [100 µM] (active); in the assay with HCT-116 colon, -91.5% [100 µM] (active); with HCC-2998 colon it was -86.9% [100 µM] (active). Besides, the growth in the assay with KM12 colon is -92.2% [100 µM] (active).

`CCOC(=O)N1CCC(N=C2CSc3nnc(-c4cc(C(F)(F)F)cc(C(F)(F)F)c4)n3N2)CC1`: the growth in the assay on T-47D breast is 34%; in the assay with MDA-MB-435 melanoma it was 24.9%; in the assay with MCF7 breast, 13.6%; in the assay with HCT-116 colon, -10.9% (active); in the assay on KM12 colon, 34.5%.

On to `N#Cc1c(-c2ccc(F)cc2)n2c(nc1=O)SC(=O)C2=O`, for which the growth with T-47D breast is 114%; in the assay with BT-549 breast, 99.1%; in the assay with MCF7 breast it was 89.4%; in the assay with HCT-116 colon it was 102%; with HCC-2998 colon, 102%; in the assay with KM12 colon, 104%.

In the case of `COc1ccc(C(=O)COc2ccc(/C=C3\Oc4ccc5ccccc5c4C3=O)cc2)cc1`, the growth in the assay with T-47D breast is 55.8%; in the assay with BT-549 breast, 45.1%; in the assay on MCF7 breast it was 36.3%; in the assay on HCT-116 colon it was 85.9%; in the assay with HCC-2998 colon it was 97.9%; with KM12 colon it was 90.9%.

In the case of `C1=C(Cc2ccccc2)n2cnc3ncnc(c32)S1`, the growth in the assay with T-47D breast was 29.6%; in the assay with MDA-MB-435 melanoma, 26.5%; in the assay on SW-620 colon it was 69%; in the assay on MCF7 breast, 20.3%; in the assay with HCT-116 colon, 57.1%; in the assay on HCC-2998 colon it was 70.2%. Further, the growth in the assay on KM12 colon was 69.6%.

For the molecule `COc1cc(/C=C/c2cc(/C=C/c3ccc(O)c(OC)c3)n(C(=O)Cc3ccccc3)n2)ccc1O`, the growth in the assay on T-47D breast was -7.75% (active); with SW-620 colon it was 4.63% (active); in the assay with MCF7 breast it was -0.783% (active); in the assay with HCT-116 colon, 1.23% (active); in the assay on HCC-2998 colon it was 17.2%; in the assay with KM12 colon, 9.39% (active).

With `COc1ccc(-n2cnc3cc(C(=O)N4CCCCC4)ccc32)cc1`, the growth is 91% in the assay on T-47D breast; 102% in the assay on MDA-MB-435 melanoma; 104% in the assay on SW-620 colon; 103% in the assay on MCF7 breast; 98.3% with HCT-116 colon; 104% with HCC-2998 colon. For the same molecule, the growth in the assay with KM12 colon was 107%.

With `COc1cc(/C=C\C(C)=N\Nc2ccccc2)ccc1O`, the growth in the assay on T-47D breast was 68%; with BT-549 breast it was 102%; in the assay with MCF7 breast it was 82.4%; in the assay on HCT-116 colon it was 91.4%; with KM12 colon, 52.8%.

Consider `O=C(Nc1nn2c(-c3cc(C(F)(F)F)cc(C(F)(F)F)c3)nnc2s1)C1CCCC1`, for which the growth was 11.6% in the assay on T-47D breast; 12.5% in the assay with MDA-MB-435 melanoma; 15.5% in the assay on SW-620 colon; 6.67% (active) in the assay on MCF7 breast; -29.7% (active) with HCT-116 colon; 11.1% with KM12 colon.

For the molecule `O=Nc1c2cccnc2n2nnc3ccc(Cl)cc3c12`, the growth was 12.1% in the assay on T-47D breast; 70.4% in the assay with MDA-MB-435 melanoma; -67.3% (active) in the assay with SW-620 colon; -10.6% (active) in the assay with MCF7 breast; 0.54% (active) with HCT-116 colon; 93.1% in the assay with HCC-2998 colon. For the same molecule, the growth in the assay with KM12 colon was 25.2%.

`Cc1cc(C)cc(S(=O)(=O)n2ccc(-c3ccc4c(c3)CCC(C)(C)O4)n2)c1`: the growth is 58.2% in the assay on T-47D breast; 93.8% in the assay with MDA-MB-435 melanoma; 88.3% in the assay with SW-620 colon; 81.5% in the assay on MCF7 breast; 77.8% in the assay on HCT-116 colon; 88.2% in the assay with HCC-2998 colon. Also, in the assay with KM12 colon, the growth is 82.7%.

Take `CC12CCC3C(=CCc4cc(O)ccc43)C1CCC2=O` (configuration not stated): the growth was 104% in the assay with T-47D breast; 99.5% in the assay with BT-549 breast; 106% in the assay with SW-620 colon; 120% in the assay on MCF7 breast; 102% in the assay with HCT-116 colon; 111% in the assay with HCC-2998 colon. The growth with KM12 colon is 108%.

On to `O=C1c2cccc3c([N+](=O)[O-])ccc(c23)C(=O)N1CCCCl`, for which the growth in the assay with T-47D breast was -48.4% [100 µM] (active); in the assay on BT-549 breast it was -98.2% [100 µM] (active); in the assay on SW-620 colon, -44.4% [100 µM] (active); in the assay on MCF7 breast, -65.5% [100 µM] (active); with HCT-116 colon, -90.6% [100 µM] (active); with HCC-2998 colon it was -91.9% [100 µM] (active). Further, in the assay with KM12 colon, the growth is -81.3% [100 µM] (active).

Regarding `Nc1ccc(Oc2c(F)c(F)c(Oc3ccc(N)cc3)c(F)c2F)cc1`, the growth in the assay on BT-549 breast was 108%; in the assay on MDA-MB-435 melanoma it was 104%; with SW-620 colon, 102%; in the assay with MCF7 breast it was 129%; in the assay with HCT-116 colon, 81.5%; in the assay with HCC-2998 colon, 73.1%. Also, in the assay on KM12 colon, the growth is 110%.

Turning to `O=C(CC1Sc2ccccc2NC1=O)NNc1cccc(Cl)c1Cl` (configuration not stated), the growth was 89.1% in the assay on BT-549 breast; 95.4% in the assay with MDA-MB-435 melanoma; 87.3% with SW-620 colon; 92.4% with MCF7 breast; 87% in the assay on HCT-116 colon; 88.5% in the assay on HCC-2998 colon. The growth in the assay with KM12 colon was 82.7%.

For the molecule `Cc1[nH]ccc2cc3nc4ccccc4c3cc12`, the growth is 60.3% with BT-549 breast; 33.9% with MDA-MB-435 melanoma; 22.1% in the assay on SW-620 colon; 7.1% (active) in the assay with MCF7 breast; 22% with HCT-116 colon; 33.7% in the assay with HCC-2998 colon. Further, the growth with KM12 colon was 29%.

Turning to `COc1c(Br)cc(C(c2cc(Br)c(OC)c(Br)c2)c2ccccc2C(=O)O)cc1Br`, the growth in the assay on BT-549 breast is 82.8%; in the assay on MDA-MB-435 melanoma, 104%; in the assay on MCF7 breast, 96.5%; in the assay on HCT-116 colon, 90.2%; with HCC-2998 colon it was 97.8%; with KM12 colon, 103%.

For the molecule `COc1ccc(C2CC(c3ccc4c(c3)OCO4)=NN2C=O)cc1` (configuration not stated), the growth in the assay on BT-549 breast was 89.1%; in the assay on SW-620 colon, 104%; in the assay with MCF7 breast it was 98.6%; in the assay with HCT-116 colon, 96.4%; with HCC-2998 colon, 102%; in the assay on KM12 colon it was 105%.

Take `CC1=C([Se]CC(OC(=O)[C@@H](CSSC(C)(C)C)NC(=O)C(C)(C)C)C(=O)NCCCCCC(=O)OCc2ccccc2)C(=O)c2ccccc2C1=O` (some centres not stated): the growth in the assay with BT-549 breast is -64.2% (active); in the assay with MDA-MB-435 melanoma, 14.2%; in the assay with SW-620 colon it was 9.84% (active); in the assay with MCF7 breast it was 30.3%; in the assay with HCT-116 colon, -18% (active); in the assay on HCC-2998 colon, -63.9% (active). For the same molecule, in the assay on KM12 colon, the growth is 6.76% (active).

Consider `O=C(C(=O)N1CCOCC1)c1cn(CCCn2cc(C(=O)C(=O)N3CCOCC3)c3ccccc32)c2ccccc12`, for which the growth in the assay on BT-549 breast is 104%; with MDA-MB-435 melanoma it was 111%; in the assay with SW-620 colon it was 115%; with MCF7 breast, 95.4%; in the assay on HCT-116 colon, 98.4%; with HCC-2998 colon, 108%. The growth with KM12 colon was 110%.
